Out of some 31,000 sequences screened, about 1,400 (4.5%) were called active. This is one part of a sample in which actives are shown more often than they occur. Unmarked numbers belong to inactive results.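 How the source made its calls: active means median seed-adjusted z-score above 1 or below -1; inactive means the rest.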

The assay is described as follows: Novel Modifiers of Survival Motor Neuron (SMN) Protein: Gene Identification via Genome-wide siRNA Screen. Conditions: HEK293T SMN2-luciferase reporter, siRNA knockdown, 72 h; actives lie on both sides. The source says:
Spinal muscular atrophy (SMA) is the most common neuromuscular autosomal recessive disorder and one of the leading genetic causes of infant death. SMA results from mutations inducing loss of function or deletion in the survival of motor neuron-1 gene (SMN1), leading to deficiency of the survival motor neuron (SMN) protein. Although a second nearly identical gene, SMN2, is retained in humans, its expression primarily produces an aberrantly spliced isoform that is largely unstable and quickly degraded. We performed a genome-wide RNAi screen using a cell-based reporter assay to identify genes and pathways that modulate SMN protein stability. The screen identified over 200 genes that led to the greatest increase or decrease in luciferase expression.
Using HEK293T cells stably expressing a luciferase reporter that combines the promoter and splicing based cassettes in tandem with the major portion of the native SMN2 cDNA with luciferase, we performed a genome-wide RNAi screen to identify modulators of SMN protein levels. Luciferase is expressed when full-length SMN protein is generated with luminescence signal proportional to SMN protein levels. Our luciferase-based reporter assay was used to screen Ambion Silencer Select Human Druggable Genome siRNA library (10418 genes, 3 unique siRNAs per gene) using lipid-based reverse transfection.
Briefly, 1 pmol of each siRNA was spotted to a well of a 384-well plate (Corning, Corning, NY) and 20 microL of serum-free DMEM containing […] of Lipofectamine RNAiMax (Life Technologies, Carlsbad, CA) was then added to each well. Transfected cells were maintained at 37 degrees C in 5% CO2 for 72 hours, 20 microL of ONE-Glo Reagent (Promega) was added to wells for luciferase quantification. Raw luminescence reads were normalized to Ambion(R) Silencer(R) Negative Control #2 siRNA, then log10 transformed. A robust statistical measure of median absolute deviation (MAD) to standardize siRNA activities from each screen. Common Seed Analysis was used to help prioritize clean hits as opposed to those appearing to arise from seed based off-target effects. Candidate modulators were defined as the genes having a MAD score greater than 1.0 or less than -1.0.
Take GCAGCAUAUUAUAGACAAATT against ZBTB37: the median seed-adjusted z-score was -0.219.

Turning to GCCUGGAUAACAUCACUGATT against AIM2, the median seed-adjusted z-score was 0.0646.

With GAACUAAGCACUACUCUAATT against DRP2, the median seed-adjusted z-score is -0.0555.

As to GCGAGGGCCUUUUUGAGUATT against CRYAA, the median seed-adjusted z-score is -1.03 (active).

For the sequence GAGUCUGUUUUACGACAAATT against TMPRSS11D, the median seed-adjusted z-score is -0.0643.

As for GAACUUAGCUAAAUUGACUTT against BCHE, the median seed-adjusted z-score was 0.117.

Turning to CAUGUUCACUGCUACCGAUTT against LPP, the median seed-adjusted z-score is -0.103.

CGCUGUCUCGGGAGAGAAATT against SFRS3: the median seed-adjusted z-score is 2.74 (active).

On to GAAACUUGAUUGAUCUUUATT against MITF, for which the median seed-adjusted z-score was -0.249.

For CUAUCACCGGAUUAACGAATT against ACOX1, the median seed-adjusted z-score is -0.897.

As for CGCACAGUGCCUAACCCUATT against RAB26, the median seed-adjusted z-score was 0.171.

Regarding CACUAAUCGUGAGCAUGGATT against XRCC5, the median seed-adjusted z-score was -1.11 (active).

As for GGCGUACGGUGAGAACAUUTT against ATP1B1, the median seed-adjusted z-score was 0.971.

Turning to GGUCUUUGAUGCGAAGUUATT against DOCK2, the median seed-adjusted z-score is 0.151.

Turning to GUUCAUCUUGAUUCACAAATT against NOC4L, the median seed-adjusted z-score was -0.315.

For CCAUCGAUGAUGACUGUAATT against ETFB, the median seed-adjusted z-score was 0.0669.

Take CCUGGAUCCAAAUAGCGAATT against SMARCA2: the median seed-adjusted z-score was -0.458.

Regarding CUGUAAGAUUAAAUCCCAATT against TMTC4, the median seed-adjusted z-score was -1.16 (active).

Consider GGCUUUUACCCGCAUGUCATT against ZNF460, for which the median seed-adjusted z-score is -0.302.

As for UGGGAGAAGUACAACAAUATT against FAM12A, the median seed-adjusted z-score is 0.08.

For CAACCUUGCGGCAUGCAAATT against PRSSL1, the median seed-adjusted z-score is -0.221.

Regarding GCUAAGAGCUUCGUGCUGATT against LGALS1, the median seed-adjusted z-score was 0.033.

Take GAUUAUACAUAUUUCGCAATT against BRCA2: the median seed-adjusted z-score is 0.

For the sequence ACUUCUACACGUUUCCAAATT against THAP11, the median seed-adjusted z-score is -1.36 (active).

Turning to GCAGUUGUCCAGUUACGAATT against RAD50, the median seed-adjusted z-score is 0.266.

For CGGCUACGACGAUUACGAATT against MYO15A, the median seed-adjusted z-score was 0.0508.

On to GAGUUUAAUCUGAUUGAUATT against MOBKL1B, for which the median seed-adjusted z-score is 0.31.

GACUCUCUACCAUGGAUUUTT against SLC25A42: the median seed-adjusted z-score is -1.02 (active).

As for CUCUGGAUUUUGAUAGUUUTT against PPARGC1A, the median seed-adjusted z-score was -0.0953.

With CAAAAGUAUUCUUAGGAAATT against SLC25A15, the median seed-adjusted z-score is -0.0116.

Regarding UGCUGACCCUAAUCCCUUATT against ETV2, the median seed-adjusted z-score is 0.

Turning to GGCGGAGUAUGGAAAGUUATT against UBE2H, the median seed-adjusted z-score was 0.

For the sequence GGAAAAGUUCUGAAGACUATT against CPOX, the median seed-adjusted z-score was -0.135.

As to CAUGGACGAGAUCAAGGAATT against AGXT, the median seed-adjusted z-score was 0.017.

As for CAGUCGAACCUUUCCCAGATT against MSRA, the median seed-adjusted z-score is -0.0316.

As for GGCCGGUGUUUGACGACAATT against STK32C, the median seed-adjusted z-score is -0.311.

As to GAGUUACAGCUGAUCAAAATT against VPS26A, the median seed-adjusted z-score is -1.55 (active).

With CCACUGACAAGGUCCACGATT against MRGPRD, the median seed-adjusted z-score was -0.484.

With GGCCCGAGCUGAUUGACUATT against ACTN1, the median seed-adjusted z-score was 0.

Consider AGAGCACAUCAAAUCAGAATT against PAX2, for which the median seed-adjusted z-score was 0.341.

In the case of CAUGAGAUACGAUACACUATT against TRMT6, the median seed-adjusted z-score was 0.069.

GGAGAUUCAGAUCCUCAAATT against JAK3: the median seed-adjusted z-score was -0.0926.

Consider GGAACGGGCUGGAGUUAAATT against FUBP1, for which the median seed-adjusted z-score was -1.52 (active).

Consider GGACCAGAGAGACUUCAUUTT against ASTL, for which the median seed-adjusted z-score is 0.722.

Consider GAAUAUUGCAAUAGACUUATT against ZNF678, for which the median seed-adjusted z-score was 0.172.

In the case of CCUACCAUCUUGUCCCUAATT against SLC7A6, the median seed-adjusted z-score is -0.0877.

Take UGAAAGGACUGGAGUCCAATT against OLFM1: the median seed-adjusted z-score is -0.103.

For UGCUGACUUUUAACCCACATT against CDK4, the median seed-adjusted z-score is 0.346.

Take GGCAGAUAUUUAAGCCUAUTT against HDAC2: the median seed-adjusted z-score was -1.27 (active).

In the case of CCCUCAGACUGUACGCAGATT against PGM5, the median seed-adjusted z-score is -0.0543.

With GCAUCUACGAGUUCAUCAUTT against FOXG1, the median seed-adjusted z-score was 0.749.

With UGCACAUCAAGUAUCCUAATT against SLC30A10, the median seed-adjusted z-score is 0.523.

As for GCUCAACUCUUAUUAGUCATT against ZNF485, the median seed-adjusted z-score is 0.445.

Take GCUAGUCAAGGUUCCUAAATT against GTF2F2: the median seed-adjusted z-score is -1.14 (active).

Turning to AGCUGAAAAUUGAGAACAATT against TBX4, the median seed-adjusted z-score is 0.968.

Regarding CAACUGCAGCAGAUUCUAATT against MNAT1, the median seed-adjusted z-score was -0.335.

As for AAGGGAAAGUGUACUGGUATT against MMP23B, the median seed-adjusted z-score is 0.288.

Take GCAGAUAAGUGAACGAGAUTT against SAMHD1: the median seed-adjusted z-score was -1.33 (active).

Consider GAGCGAAGAUGUCCGAAAATT against MIPEP, for which the median seed-adjusted z-score was -0.169.

CUACGAGAAUAAUUCGGAATT against THOC1: the median seed-adjusted z-score is -3.04 (active).

In the case of GCAUCAGGUGAACAUCAAATT against TRIM16, the median seed-adjusted z-score was 0.345.

For the sequence GCCUGGAACUCGUUAGCAATT against TRMT11, the median seed-adjusted z-score was -0.707.

Take GCCUCACCGUCUAUGUACATT against CD200: the median seed-adjusted z-score was -0.0135.

Turning to GAAGCUACAGAAUCUGGAATT against ARFGAP2, the median seed-adjusted z-score was 0.0672.

With GAGACAGCCUGAUGGAGAATT against STC1, the median seed-adjusted z-score was -1.36 (active).

For GUGGGUAACUGGAACAAAATT against MFGE8, the median seed-adjusted z-score is 0.0367.

For the sequence GGACAUUGGACUAACCCAATT against EFHB, the median seed-adjusted z-score is 0.675.

For the sequence AGAGGUUUGGCAGAAAUACTT against NPFF, the median seed-adjusted z-score was -0.631.

With AGUUGUUGGAAUGACCUUATT against CLEC5A, the median seed-adjusted z-score was -1.07 (active).

(Values after PubChem BioAssay AID1347426 (Functional Genomics Laboratory (NCATS/FGL), 2020).)
